A short description of experiment [1]: E. coli DRC41 culture turbidity changes, primary screen, E. coli filamentation inducer project, strain DRC41, OD650, 48 h (AID 1152).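 Further: E. coli MC1000 strain DRC41 lacking acrAB efflux pump and sulA.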 Particulars: E. coli DRC41 (acrAB sulA), higher = more signal, called active from +8 up or from −8 down.
A short description of experiment [2]: small-molecule binders of probe aLefty1, primary screen, biochemical, small-molecule microarray, 635/667 nm fluorescence (AID 1153).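 Further: score merges spot fluorescence with signal-to-noise ratio from the scanned slide images.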 As to conditions: higher = more signal.
The nature of experiment [3]: PSAC antagonists in infected red cells, primary screen, cell-based, P. falciparum Indochina, OD700, 1 h (AID 1154). Particulars: P. falciparum Indochina infected RBC osmotic lysis, higher = more signal, called active from +8 up or from −8 down.
A short description of experiment [4]: PSAC antagonists in infected red cells, primary screen, cell-based, P. falciparum Indochina, OD700, 2 h (AID 1155).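 Further: lysis reports solute entry through the parasite surface anion channel PSAC; channel blockers reduce lysis of infected cells.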 Particulars: P. falciparum Indochina infected erythrocytes, osmotic lysis OD700; higher = more signal, called active from +8 up or from −8 down.
Experiment [5] can be described thus: osmotic lysis modulators in infected erythrocytes, primary screen, PSAC antagonist project, cell-based, P. falciparum Indochina, OD700, 3 h (AID 1156). Particulars: higher = more signal, called active from +8 up or from −8 down.
Experiment [6] is described as follows: PSAC antagonists in infected red cells, primary screen, cell-based, P. falciparum Indochina, OD700, 18 h (AID 1157). Particulars: P. falciparum Indochina infected erythrocytes, osmotic lysis OD700, 18 h; higher = more signal, called active from +8 up or from −8 down.
The nature of experiment [7]: modulators of S6 phosphorylation in cells, primary screen, cell-based, A549, cytoblot, luminescence, serum-stimulated (AID 1158).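 Further: serum-stimulated A549 lung adenocarcinoma cells; signal is phosphorylated S6 detected by cytoblot immunostaining with HRP secondary.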 As to conditions: A549 phospho-S6 cytoblot, 5 h, higher = more signal.
Experiment [8] deals with NADPH oxidase 2 (Homo sapiens) (UniProt P04839). Description: NOX2-dependent H2O2 signal modulators, primary screen, NOX inhibitor project, cell-based, HEK293-NOX2, PMA-stimulated, Amplex Red fluorescence (AID 1159). Further: test concentration not given here. As to conditions: 45 min, higher = more signal, called active from +8 up or from −8 down.
The target in experiment [9] is NADPH oxidase 4 (Homo sapiens) (UniProt Q9NPH5). Description: NOX4-dependent H2O2 signal modulators, primary screen, NOX inhibitor project, cell-based, HEK293-NOX4, tetracycline-induced, Amplex Red fluorescence (AID 1160). Particulars: 45 min, higher = more signal, called active from +8 up or from −8 down.
Experiment [10] concerns the target NADPH oxidase 5 (Homo sapiens) (UniProt Q96PH1). Description: NOX5-dependent H2O2 signal modulators, primary screen, NOX inhibitor project, cell-based, HEK293-NOX5, Amplex Red fluorescence (AID 1161). Particulars: HEK293-NOX5, ionomycin, 45 min, higher = more signal.

Activity calls are given as the source filed them.

NADPH oxidase 2 (Homo sapiens), sequence (P04839 whole entry, looked up): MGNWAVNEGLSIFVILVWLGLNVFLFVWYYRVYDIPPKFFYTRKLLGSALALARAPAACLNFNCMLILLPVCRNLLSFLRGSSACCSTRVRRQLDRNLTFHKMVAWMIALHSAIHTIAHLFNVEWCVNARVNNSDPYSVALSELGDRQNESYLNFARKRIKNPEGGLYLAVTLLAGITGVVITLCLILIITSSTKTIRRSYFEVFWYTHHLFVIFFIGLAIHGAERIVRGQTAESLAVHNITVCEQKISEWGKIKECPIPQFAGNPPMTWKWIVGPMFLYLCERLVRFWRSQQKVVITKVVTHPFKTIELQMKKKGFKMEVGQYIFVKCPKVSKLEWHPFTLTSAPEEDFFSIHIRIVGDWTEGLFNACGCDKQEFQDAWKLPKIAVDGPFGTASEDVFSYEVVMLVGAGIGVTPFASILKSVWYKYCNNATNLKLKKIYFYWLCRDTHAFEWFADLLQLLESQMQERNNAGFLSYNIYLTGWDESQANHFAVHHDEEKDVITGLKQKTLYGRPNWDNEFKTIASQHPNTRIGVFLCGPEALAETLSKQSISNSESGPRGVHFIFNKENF
NADPH oxidase 4 (Homo sapiens), sequence (Q9NPH5 whole entry, looked up): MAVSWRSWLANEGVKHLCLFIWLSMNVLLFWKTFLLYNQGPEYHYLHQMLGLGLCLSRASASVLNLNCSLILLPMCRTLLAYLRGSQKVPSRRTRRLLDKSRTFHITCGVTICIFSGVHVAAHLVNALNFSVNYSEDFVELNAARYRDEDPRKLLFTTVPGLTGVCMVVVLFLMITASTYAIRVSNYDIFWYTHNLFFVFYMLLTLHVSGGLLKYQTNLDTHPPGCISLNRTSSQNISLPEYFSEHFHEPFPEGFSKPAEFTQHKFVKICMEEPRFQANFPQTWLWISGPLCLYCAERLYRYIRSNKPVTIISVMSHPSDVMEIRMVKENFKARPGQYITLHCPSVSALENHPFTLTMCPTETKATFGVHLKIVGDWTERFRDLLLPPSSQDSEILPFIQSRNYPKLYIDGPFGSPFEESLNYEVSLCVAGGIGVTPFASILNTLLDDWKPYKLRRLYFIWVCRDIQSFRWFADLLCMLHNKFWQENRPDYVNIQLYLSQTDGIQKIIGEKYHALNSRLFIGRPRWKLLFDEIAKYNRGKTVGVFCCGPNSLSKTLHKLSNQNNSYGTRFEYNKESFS
NADPH oxidase 5 (Homo sapiens), sequence (Q96PH1 whole entry, looked up): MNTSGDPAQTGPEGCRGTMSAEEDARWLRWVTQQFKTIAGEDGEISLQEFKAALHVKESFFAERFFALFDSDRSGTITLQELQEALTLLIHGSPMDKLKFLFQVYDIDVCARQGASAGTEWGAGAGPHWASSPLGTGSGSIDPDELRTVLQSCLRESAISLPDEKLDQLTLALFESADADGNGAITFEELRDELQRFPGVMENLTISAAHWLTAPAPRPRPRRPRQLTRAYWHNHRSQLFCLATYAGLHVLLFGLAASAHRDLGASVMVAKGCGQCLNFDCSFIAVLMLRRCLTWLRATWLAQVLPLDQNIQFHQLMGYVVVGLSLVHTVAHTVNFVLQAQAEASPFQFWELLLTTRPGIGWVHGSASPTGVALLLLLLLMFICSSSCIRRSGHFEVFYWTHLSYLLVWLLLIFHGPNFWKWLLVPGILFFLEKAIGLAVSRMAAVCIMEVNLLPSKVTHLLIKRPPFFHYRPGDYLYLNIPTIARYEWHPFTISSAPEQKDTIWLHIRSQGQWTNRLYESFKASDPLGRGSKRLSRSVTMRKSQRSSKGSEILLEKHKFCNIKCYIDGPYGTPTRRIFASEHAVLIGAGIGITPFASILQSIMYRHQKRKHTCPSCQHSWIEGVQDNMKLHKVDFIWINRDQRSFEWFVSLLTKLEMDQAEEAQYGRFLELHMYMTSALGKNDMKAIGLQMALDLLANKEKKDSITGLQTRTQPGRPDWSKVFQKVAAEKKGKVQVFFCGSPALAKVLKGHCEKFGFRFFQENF

In the case of `O=C1OCCC/C=C\[C@H]2OC34C=CCN(CCN5CCOCC5)C(=O)[C@H]3N(CCCCCO)C(=O)[C@@H]4C12` (stereo not given in full), the z-score in [1] is -0.938 (inactive); in [3] it was 1.07 (inactive); in experiment [4] it was -0.314 (inactive); in [5], -0.566 (inactive); in experiment [6] it was -0.525 (inactive); in [7], -0.768. Besides, the z-score was 0.796 (inactive) in [8], -0.109 (inactive) in experiment [9] and 1.01 in [10]. In addition, the composite z-score in [2] was -0.0984.
Take `CO[C@]12C=C(Br)[C@@H](C[C@@H]1c1ccccc1)[C@@]1(CO1)C2=O`: the z-score in [1] was 2.36 (inactive); in [3] it was -0.0452 (inactive); in experiment [4], -0.698 (inactive); in [5], 0.422 (inactive); in experiment [6] it was -1.7 (inactive); in experiment [7], 0.716. In addition, the z-score was 0.575 (inactive) in experiment [8], 0.625 (inactive) in experiment [9] and 0.339 in experiment [10]. The same molecule had a composite z-score in experiment [2] of 0.166.
`CC(C)C[C@@H]1NC(=O)[C@H](CC(C)C)NC(=O)[C@@]23C(=O)N[C@@H](Cc4ccccc4)C2[C@H](C)[C@@]2(C)O[C@H]2C3/C=C/CC/C=C/CNC1=O` (stereo not given in full): the z-score in [1] is -0.239 (inactive); in [3], 1.7 (inactive); in experiment [4] it was 0.627 (inactive); in experiment [5], 1.33 (inactive); in experiment [6], 0.575 (inactive); in experiment [7] it was -0.0044. Further, the z-score in [8] is 0.123 (inactive); in [9], 0.349 (inactive); in [10], -1.62. The molecule further showed a composite z-score in [2] of 0.0275.
For the molecule `CCOC(=O)C1=CC[C@@H](c2ccccc2)N(S(=O)(=O)c2ccc(C)cc2)[C@H]1C`, the z-score in experiment [1] was -1.29 (inactive); in [3], 3.28 (inactive); in experiment [4], 1.03 (inactive); in experiment [5], -0.392 (inactive); in experiment [6] it was 0.215 (inactive); in experiment [7], -0.343. Further, the z-score in experiment [8] is 0.21 (inactive); in [9] it was -0.291 (inactive); in [10], 0.0997. In experiment [2], the composite z-score came out at 0.0668.
Consider `CC(=O)NCCCC[C@@H]1NC(=O)[C@@H]2C[C@H](C(=O)NCCCCCNC(=O)CS)[C@H](c3ccc(O)cc3)N2C1=O`, for which the z-score in [1] was 3.01 (inactive); in experiment [3] it was 2.55 (inactive); in experiment [4], -0.247 (inactive); in experiment [5], -2.2 (inactive); in experiment [6], -1.04 (inactive); in experiment [7], 1.68. Moreover, the results for the z-score in [8], in [9] and in experiment [10] were 0.391 (inactive), 0.284 (inactive) and 0.531, respectively. In experiment [2], this molecule returned a composite z-score of -0.0528.
On to `C=CCC(OC(C)=O)[C@@H]1[C@@H](N(Cc2cccc3ccccc23)C(=O)Cc2ccc(F)cc2)c2cc(OCCCO)ccc2N1C(=O)Cc1ccc2ccccc2c1` (stereo not given in full), for which the z-score in [1] is 0.576 (inactive); in experiment [3], 1.71 (inactive); in [4] it was 0.605 (inactive); in experiment [5], -0.0952 (inactive); in [6], 0.434 (inactive); in experiment [7], 0.163. The results for the z-score in experiment [8], in [9] and in [10] were -0.606 (inactive), 0.626 (inactive) and 0.765, respectively. The molecule also had a composite z-score in [2] of -0.0162.
Turning to `O=C(CS)NCCCCCNC(=O)[C@H]1C[C@H]2C(=O)N3CCC[C@H]3C(=O)N2[C@H]1c1ccc(O)cc1`, the z-score was 1.65 (inactive) in [1]; 2.68 (inactive) in experiment [3]; -0.856 (inactive) in [4]; -2.55 (inactive) in experiment [5]; -1.63 (inactive) in experiment [6]; 1.24 in experiment [7]. Moreover, the z-score in experiment [8] is 0.274 (inactive); in [9], 0.00663 (inactive); in experiment [10], 0.214. In addition, in [2], the composite z-score was 0.357.
For the molecule `C[C@@H]1NC(=O)[C@H](Cc2ccccc2)NC(=O)[C@@]23C(=O)N[C@@H](Cc4ccccc4)C2[C@H](C)[C@@]2(C)O[C@H]2C3/C=C/C/C=C\CNC1=O` (stereo not given in full), the z-score in [1] is -1.13 (inactive); in experiment [3] it was 1.87 (inactive); in experiment [4], 0.316 (inactive); in experiment [5], 0.134 (inactive); in experiment [6], -0.0643 (inactive); in experiment [7] it was -0.248. In addition, the values for the z-score in experiment [8], in experiment [9] and in experiment [10] were 0.832 (inactive), -0.951 (inactive) and 0.906, respectively. In [2], this molecule registered a composite z-score of -0.169.
On to `COCCCNC(=O)[C@@]1(Sc2ccc(C)cc2)CC(=O)N(Cc2cc(C(F)(F)F)cc(C(F)(F)F)c2)[C@@H]1c1ccc(CO)cc1I`, for which the z-score is 1.57 (inactive) in experiment [1]; 2.3 (inactive) in [3]; 1.08 (inactive) in experiment [4]; -0.34 (inactive) in [5]; 0.278 (inactive) in [6]; 0.411 in experiment [7]. Further, the z-score in experiment [8] was 2.35 (inactive); in experiment [9], -0.978 (inactive); in experiment [10], 1.75. This molecule returned a composite z-score in experiment [2] of 0.162.
As to `CCOC(=O)C[C@H]1[C@H](OC(=O)c2ccccc2-c2ccccc2)[C@@H](NC(=O)C2CCCCC2)c2cc(OCCCO)ccc2N1C(=O)c1ccccc1`, the z-score in [1] is 1.99 (inactive); in experiment [3] it was 1.97 (inactive); in [4] it was 0.718 (inactive); in experiment [5], 0.217 (inactive); in experiment [6], 0.402 (inactive); in experiment [7] it was -0.073. For the same molecule, the figures for the z-score in experiment [8], in [9] and in [10] were 0.629 (inactive), 0.936 (inactive) and -1.64, respectively. This molecule also registered a composite z-score in [2] of -0.191.
Regarding `CO[C@@H]1COC(=O)[C@@H]2CCCN2C(=O)CC=C[C@@H](C)[C@H](OC)COC(=O)[C@@H]2CCCN2C(=O)CC=C[C@H]1C`, the z-score was 1.11 (inactive) in [1]; -0.0896 (inactive) in experiment [3]; 0.0184 (inactive) in experiment [4]; 0.11 (inactive) in experiment [5]; -0.113 (inactive) in [6]; 0.956 in [7]. Moreover, the z-score in [8] is -0.353 (inactive); in experiment [9] it was 0.476 (inactive); in [10], 0.606. In addition, the composite z-score in experiment [2] was -0.0984.
In the case of `CO[C@H]1COC(=O)[C@H](C)NC(=O)CC=C[C@@H](C)[C@H](NS(=O)(=O)c2ccc(C)cc2)COC(=O)CC=C[C@@H]1C`, the z-score was -0.154 (inactive) in experiment [1]; 0.868 (inactive) in experiment [3]; 0.41 (inactive) in [4]; 0.229 (inactive) in experiment [5]; 0.33 (inactive) in experiment [6]; 0.356 in experiment [7]. For the same molecule, the z-score is 0.734 (inactive) in experiment [8], 0.631 (inactive) in experiment [9] and 0.971 in experiment [10]. The molecule further returned a composite z-score in [2] of -0.232.
For `Cc1ccc(S[C@]2(C(=O)NCCCN(C)C)CC(=O)N(Cc3ccccc3)[C@@H]2c2ccc(CO)cc2I)cc1`, the z-score in [1] was -0.901 (inactive); in [3], 8.39 (active); in [4] it was 0.909 (inactive); in [5] it was 1.94 (inactive); in [6] it was 0.256 (inactive); in [7] it was -0.0322. For the same molecule, the results for the z-score in [8], in [9] and in [10] were -0.234 (inactive), -1.63 (inactive) and 1.72, respectively. Further, the composite z-score in experiment [2] was 0.374.
